PubChem BioAssay (NCI)
About 79,000 compounds went through this panel and 15% of them were active in at least one assay; those are over-represented in the sample as a whole. No stated cut-off is given here; in the data, active means growth inhibition above about 70%; inactive means the rest.

Key:
[1] = NCI Yeast Anticancer Drug Screen. Data for the rad50 strain (AID 155);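 further: 0% = growth of vehicle-only cultures of the same strain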; conditions: S. cerevisiae rad50 strain growth inhibition; at 50.0 µM; stronger effect = higher value
Summary of the method: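 Cells are treated with compound, grown, and their growth is then scored against vehicle-only cultures of the same repair-deficient yeast strain.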

[2] = NCI Yeast Anticancer Drug Screen. Data for the mec2-1 strain (AID 157); conditions: S. cerevisiae mec2-1 strain, at 50.0 µM, stronger effect = higher value
Summary of the method: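 Vehicle-treated cultures served as reference for growth inhibition of compound-exposed mec2-1 yeast.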

[3] = NCI Yeast Anticancer Drug Screen. Data for the sgs1 mgt1 strain (AID 161);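 further: 0% = growth of cultures given vehicle only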; conditions: S. cerevisiae sgs1 mgt1 strain, at 50.0 µM, stronger effect = higher value
Summary of the method: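 Inhibition of yeast growth, normalised to vehicle-treated controls, is reported for a strain bearing genetic alterations in DNA damage repair.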

[4] = NCI Yeast Anticancer Drug Screen. Data for the cln2 rad14 strain (AID 165);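 further: 0% = growth equal to vehicle treated cultures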; conditions: S. cerevisiae cln2 rad14 strain, at 50.0 µM, stronger effect = higher value
Summary of the method: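 Each compound was tested on cln2 rad14 yeast. Inhibition of growth was calculated against vehicle-exposed controls.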

[5] = NCI Yeast Anticancer Drug Screen. Data for the bub3 strain (AID 167); conditions: S. cerevisiae bub3 mutant strain, at 50.0 µM, stronger effect = higher value
Summary of the method: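 Part of a panel of yeast mutants defective in DNA damage repair or cell cycle regulation. Each strain is grown with compound, and inhibition is calculated relative to solvent-treated cultures.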

[6] = NCI Yeast Anticancer Drug Screen. Data for the mlh1 rad18 strain (AID 175); conditions: S. cerevisiae mlh1 rad18 strain growth inhibition; at 50.0 µM; stronger effect = higher value
Summary of the method: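 Vehicle-treated cultures served as the reference for growth inhibition in a yeast strain carrying DNA damage repair alterations exposed to each compound.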

Measured: growth inhibition

O=c1[nH]c2nc3ccccc3c(=O)n2/c1=C/c1ccc(O)cc1
inactive: [1] 9.6% | [2] 2.3% | [3] -12% | [4] 8.95% | [5] 7.3% | [6] -19.8%

COc1ccc(/C=C/Cc2cc3c(cc2OC(C)=O)OCO3)cc1
inactive: [1] 11.8% | [2] 0.4% | [3] 26.1% | [4] -8.4% | [5] 33% | [6] 12.4%

C/C=C(\C)C(=O)N/N=C\C=C\c1ccccc1
inactive: [1] -12.2% | [2] -10.8% | [3] 0.95% | [4] -44.8% | [5] -16.1% | [6] -7.05%

COC(=O)C1=C(C(=O)OC)C2(CCCCCC2=O)OC1=O (stereo not given)
inactive: [1] -0.65% | [2] 5.45% | [3] -12.8% | [4] 8.9% | [5] 3.85% | [6] -8.25%

C[N+]1(C)CCOC(O)(c2ccccc2)C1 (stereo not given)
inactive: [1] -29.6% | [2] -34% | [3] -27.4% | [4] -2.85% | [5] -59.1% | [6] -18.6%

COc1ccccc1-c1cc(=O)c2cc(C)cnc2[nH]1
inactive: [1] 5.6% | [2] 5.5% | [3] -0.5% | [4] -30.9% | [5] 4.65% | [6] 13.9%

CCOC(=O)NC(=Cc1ccccn1)c1ccc(Cl)cc1 (mixture of isomers)
inactive: [1] 7.7% | [2] -3.1% | [3] -8.35% | [4] -0.7% | [5] 4.25% | [6] 28.6%

Cc1nccc2scc(S(=O)(=O)O)c12
inactive: [1] 22.6% | [2] 10.5% | [3] 12.1% | [4] -12.8% | [5] -13.7% | [6] 22.7%

CN1NC(=O)CC1c1ccccc1 (stereo not given)
inactive: [1] 18.9% | [2] -3.65% | [3] -10.8% | [4] 11.1% | [5] 0.25% | [6] 5.45%

CC(=O)Oc1ccc(OC(C)=O)c2cc3ccccc3cc12
inactive: [1] -28.1% | [2] -29.1% | [3] -32.9% | [4] -6.6% | [5] -12.8% | [6] -19.8%

CCOC(=O)/N=c1/nc2ccn(C)c2c(NC(=O)OCC)s1
inactive: [1] 15.1% | [2] -3.5% | [3] -5% | [4] 11% | [5] 7.9% | [6] -15.8%

COC1CCCCC(=NNC(N)=O)CCCC1 (stereo not given)
inactive: [1] -0.2% | [2] -2.65% | [3] -13.2% | [4] -44.6% | [5] -7.15% | [6] -1.15%

CCCCCCCC#CC1(CCCC)Sc2ccccc2N1C (stereo not given)
inactive: [1] 15.3% | [2] 6.15% | [3] 0.75% | [4] 8.05% | [5] 6.35% | [6] 19.8%

COC1C(=O)c2ccccc2N1C(C)=O (stereo not given)
inactive: [1] 7.85% | [2] -2.25% | [3] -7.6% | [4] -18.2% | [5] -6.85% | [6] 1.15%

N#Cc1cc2c(n(C3OC(CO)C(O)C(O)C3O)c1=S)CCCCCC2 (stereo not given)
inactive: [1] 31% | [2] 19.5% | [3] 17.8% | [4] 10.4% | [5] -3.55% | [6] 37.1%

Cc1cc2nc(CC(=O)c3cccnc3)c(=O)[nH]c2cc1C
inactive: [1] 0.9% | [2] 3.05% | [3] 12.4% | [4] 18.3% | [5] -8.05% | [6] 15.8%

CC(=O)C=NCC(=O)O
inactive: [1] -2.45% | [2] -3.4% | [3] -32.2% | [4] -24.8% | [5] -26.6% | [6] -8.8%

O=C(O)CCCCCCCCCCS(=O)(=O)CCO
inactive: [1] 5.2% | [2] 6.25% | [3] 13.4% | [4] 20.2% | [5] 19.9% | [6] -10%

O=C(NCCCl)Nc1[nH]c(=O)ncc1Br
inactive: [1] -13.2% | [2] -12.7% | [3] -10.8% | [4] -44.4% | [5] -6.85% | [6] -12.3%

COc1ccc(COC(=O)Nc2ccccc2Cl)cc1
inactive: [1] 5.85% | [2] -9.45% | [3] -4.9% | [4] -6.9% | [5] 17% | [6] -6.35%

CC(C)=CCC/C(C)=C/CNc1ncnc2c1ncn2C1OC(CO)C(O)C1O (stereo not given)
inactive: [1] -4.3% | [2] 13.7% | [3] 6.6% | [4] -37% | [5] 12.9% | [6] 27.6%

N#CCCN1C(=O)C2(CCC#N)CCCCC2(O)N=C1c1ccccc1 (stereo not given)
inactive: [1] -7.35% | [2] 6.15% | [3] 16.5% | [4] -0.5% | [5] 15.2% | [6] 7.7%

CCCCCCCCCCCCCCCCCCCCc1ccccc1
inactive: [1] 25.9% | [2] 10.3% | [3] 1.2% | [4] 12.7% | [5] -14.2% | [6] 26.4%

Cc1cc(Br)cc(C)c1NC(=O)C(=O)C1C(=O)C(CC2C(=O)c3ccccc3C2=O)C(=O)CC1(C)C (stereo not given)
inactive: [1] 36.1% | [2] 22.9% | [3] 0.75% | [4] -5.7% | [5] 4.35% | [6] 16.4%

CCCCN(CCCC)CCC(O)c1cc(C(F)(F)F)nc2c(C(F)(F)F)cccc12 (stereo not given)
inactive: [1] -0.6% | [2] 25.7% | [3] 0.45% | [4] 49.2% | [5] 13.3% | [6] 41.1%

CC1CC(=O)Nc2nc(N)ncc21 (stereo not given)
inactive: [1] 19.4% | [2] 21.8% | [3] 15.7% | [4] -3.8% | [5] 7.75% | [6] 3.9%

COc1ccc2c(c1)C/C(=C\c1ccc(O)c(OC)c1)C2=O
inactive: [1] -46.5% | [2] -14% | [3] -33.5% | [4] -9.9% | [5] 7.8% | [6] -10.1%

N#C/C(=C\NC(N)=S)C(=O)c1ccc2ccccc2c1
inactive: [1] -14.3% | [2] -20.9% | [3] -25.9% | [4] 27.5% | [5] 0.8% | [6] -11.1%

CC(C)(C)OC(=O)NC1CCCCC1NC(=O)C(=O)NC1CCCCC1NC(=O)OC(C)(C)C (stereo not given)
inactive: [1] -17.1% | [2] -18.7% | [3] -14.8% | [4] 4.2% | [5] -10.8% | [6] -30.3%

CCOC(=O)/C(C#N)=C/N=c1ccccn1C
inactive: [1] 5.1% | [2] -7.95% | [3] -1.3% | [4] -25.1% | [5] -6.6% | [6] -4.5%

COc1ccc(-n2c(C)nc3c(cnn3C3OC(CO)C(O)C3O)c2=O)cc1 (stereo not given)
inactive: [1] 16.2% | [2] -5.6% | [3] -15.1% | [4] -4.15% | [5] -1.9% | [6] 11.2%

CP1(=O)CC(=O)CCCCC(=O)C1
inactive: [1] 2.25% | [2] -1.6% | [3] -1.2% | [4] -25.8% | [5] 42.7% | [6] 19.6%

CCN(CC)c1ccc2cc(-c3nc4ccccc4[nH]3)c(=O)oc2c1
inactive: [1] 2% | [2] -5.3% | [3] 12.5% | [4] 3.15% | [5] 11.1% | [6] 2.55%

Nc1ncnc2c1ncn2C1CCN(CCO)C1=O (stereo not given)
inactive: [1] -5.55% | [2] -5.55% | [3] -29.1% | [4] -17.4% | [5] -5.2% | [6] -14.8%

CCOc1ccc(C(C)(CC)c2cc3c(cc2OC)OCO3)cc1 (stereo not given)
inactive: [1] -18.9% | [2] -14.3% | [3] -23.3% | [4] 3.55% | [5] -20.1% | [6] 3.85%

Clc1ccc(-c2nnc(C34CC5CC(CC(C5)C3)C4)o2)cc1
inactive: [1] -12.1% | [2] -8.65% | [3] -11.3% | [4] 2.3% | [5] -8.5% | [6] -18.6%

CCOC(=O)/C=C/SCCCC(=O)O
inactive: [1] 1.5% | [2] -1.5% | [3] 0.25% | [4] -22.8% | [5] -4.55% | [6] 42.2%

CCN(CC)CCOC(=O)C(c1ccccc1)C1C=CCCC1 (stereo not given)
inactive: [1] 38.8% | [2] 2.6% | [3] 19.1% | [4] -1.15% | [5] -3.1% | [6] 30.4%

CN(C)c1ccccc1C(=O)NNC(=S)Nc1ccccc1
inactive: [1] 20.9% | [2] -1.75% | [3] 42.7% | [4] -13.1% | [5] 30.4% | [6] 19.4%

CCOC(=O)C(NNc1ccccc1)C(=O)C(F)(F)F (stereo not given)
inactive: [1] 10.9% | [2] 3.2% | [3] -9.3% | [4] -18.8% | [5] 1.35% | [6] 18.6%
